This assay deals with Glucose transporter (Leishmania mexicana) (UniProt O61059). The experiment in a line: ST_JUDE_LEISH: Cytotoxicity at 2uM final concentration against transgenic Leishmania Mexicana promastigotes LmGT2 that are glucose transport deficient and complemented with the L. Mexicana glucose transporter 2. Activity is measured by DNA content using SYBR green in vitro. It counts as functional.
As to `FC(F)(F)c1cccc(CNC2CCN(CC3CCCCC3)CC2)c1`, the inhibition came to 3.27%. On to `Cn1cncc1CNCc1ccc(-c2cccc(-c3nc4ccccc4[nH]3)c2)cc1`, for which the inhibition was -4.84%. For `CCNc1cc(C(=O)N[C@@H](Cc2cc(F)cc(F)c2)[C@H](O)CNCc2cccc(C(F)(F)F)c2)cc(N2CCCCS2(=O)=O)c1`, the inhibition is -1.62%. Consider `c1ccc(Oc2ccc(Nc3ccnc(Nc4ccc5cn[nH]c5c4)n3)cc2)cc1`, for which the inhibition is 1.54%. Then `Cc1c(C(=O)N2CCCC(C(F)(F)F)C2)sc2cccc(F)c12` (stereo not given), with 5.83%; and `O=C(Nc1cccc(-c2ccc(-c3nc4ccccc4[nH]3)cc2)c1)c1csnn1`, with 0.69%. With `CCCN(CC1CC1)c1nc(C)nc2c(-c3ccccc3)cc(C)cc12` the figure was 10.1%; with `O=C(Nc1ccc(Cn2ncc(N3CCCNCC3)c(Cl)c2=O)cc1)Nc1cccc(SC(F)(F)F)c1`, 0.05%. With `Cc1ccc(-c2cnc3[nH]cc(-c4ccc(C(=O)O)c(C)c4)c3c2)cc1C` the figure was 1.64%.

For the compound `O=C(Nc1ccc(C(=O)Nc2cccc(C3=NCCN3)c2)cc1)Nc1ccc(C2=NCCN2)cc1`, the inhibition was -0.6%. In the case of `O=C(Nc1cccc([N+](=O)[O-])c1)N(Cc1ccc(Cl)c(Cl)c1)C1CCNCC1`, the inhibition is 3.8%.

In the case of `CNCCNCc1cccc(-c2ccc(-c3nc4ccccc4[nH]3)s2)c1`, the inhibition was determined as 5.06%. Then `Cc1c(Cc2ccccc2Br)cnc2nc(N)nc(N)c12`, with 14.2%; and `N#Cc1ccc(C(=O)Nc2cccc(-c3ccc(CN4CCCC4)cc3)c2)cc1`, with 9.04%; and `N=C(N)NC(=O)Nc1cc(Cl)c(F)c(Cl)c1`, with 0.63%.

Turning to `O=C(Nc1ccc2c(ccn2C2CCCN(Cc3cc(F)cc(F)c3F)CC2)c1)c1ccco1` (stereo not given), the inhibition is 2.17%. With `COc1cccc(C=NNc2cc(C)nc3c(OC)cccc23)c1` the figure was 0.35%; with `COc1cc(-c2cc3cc(Cl)c(Cl)cc3[nH]2)ccc1C(=O)NC1CCN(Cc2ccccc2)CC1`, 3.54%; with `COc1ccccc1/C=C/C(=O)N(C)C1CCN(CCCCCNC(=O)/C=C/c2ccc(Cl)c(Cl)c2)CC1`, 5.48%. Then `C=C[C@H]1CN(CCCCCCC)CC[C@H]1CC(=O)Nc1cnnc2ccc(OC)cc12`, with 4.78%; and `Cc1ccc(NC(=O)Nc2ccccc2)cc1-c1ccc(C(=O)Nc2ccncc2)cc1`, with 9%; and `Cc1ccccc1C1CCN(C2CCC(NC(=O)/C=C/c3cc(F)cc(F)c3)CC2)CC1` (stereo not given), with -1.77%. Then `CCc1cn(CCc2ccccc2)c2ccc(C(=O)N[C@@H](Cc3ccccc3)[C@H](O)CNC(C)(C)CCCC(C)C)cc12`, with -2.99%; and `CCOC(=O)c1cc(C(=O)OC)c2ccccn12`, with 1.34%; and `O=C1OC(c2ccccc2)(c2ccccc2)CN1CC1CCN(Cc2ccc(O)c(Cl)c2)CC1`, with 32.2%.

In the case of `Cc1cc(C)cc(OCC(O)CN(Cc2cc(Cl)cc(Cl)c2)C(=O)Nc2ccc([N+](=O)[O-])cc2)c1` (stereo not given), the inhibition turned out to be 5.26%.

With `CCNC(C)(C)CN(Cc1ccc(-c2ccc(C(F)(F)F)cc2)cc1)C(=O)Cn1c(SCc2ccc(F)cc2)nc(=O)c2c1CCC2`, the inhibition amounted to 5.46%. `COc1ccc(OCC(=O)Nc2nc(-c3ccc(OC)cc3)c(C)s2)cc1`: the inhibition is -1.09%. With `CCN(CC)Cc1cc(Nc2c3ccc(Cl)cc3nc3cccc(OC)c23)ccc1O` the figure was 5%; with `CCOc1ccc(NC(=O)c2ccc(CN3CCCN(Cc4cccc(O)c4)CC3)cc2)cc1`, 4.11%; with `CS(=O)(=O)c1ccccc1CNC(=O)c1cccc(-c2ccc(-c3nc4cc(C(F)(F)F)ccc4[nH]3)cc2)c1`, 0.15%. On to `Cc1ccc(NC(=O)c2ccc(CN3CCCN(Cc4cccc(O)c4)CC3)cc2)cc1C`, for which the inhibition turned out to be 4.65%. Then `CN(C)c1ccc(C2c3[nH]cnc3CCN2C(=O)Nc2cccc([N+](=O)[O-])c2)cc1` (stereo not given), with 1.43%; and `CN(C)CCOc1cc(NC(=O)Nc2ccc(-c3ccccc3)cc2Cl)ccc1I`, with -2.09%. Consider `CC(=NNC(S)=NC(C)(C)C)c1ccccn1`, for which the inhibition stood at 49.6%. Take `c1cc2c3c(cccc3c1)NC(CCCCCCCCC1=Nc3cccc4cccc(c34)N1)=N2`: the inhibition stood at 2.28%. As for `O=C(NOCc1ccccc1)c1cc(Cl)ccc1O`, the inhibition is 2.15%. With `CC(CO)(CO)NCc1cc2ccc3ccsc3c2c2ccccc12` the figure was 48%; with `Cc1cc(OCC2CCN(c3ncc(C(=O)Nc4ccccc4)cc3Cl)CC2)ccc1F`, 0.4%. On to `COc1cc(Nc2ccnc3cc(-c4nccs4)ccc23)ccc1OCCCc1nc2ccccc2[nH]1`, for which the inhibition was found to be 4.89%.

The values above are taken from ChEMBL document CHEMBL3433997, “St. Jude Leishmania screening dataset” (2016).
